# PubChem BioAssay AID720690 (Broad Institute, 2013)
# Potency and affinity values are given separately. The source made the active and inactive calls.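 Rule for the calls: active = every repeat run showing a signal drop whose fitted half-maximal concentration is at most twice the top tested concentration; inconclusive = repeat runs disagree, or flat partial drop, or poor fit; inactive = the rest.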
# Assay: HEK293T cytotoxicity, dose response, cytotoxicity control for miR-122 modulator project, cell-based, activator set, cherry-pick (AID 720690)
# Settings: HEK293T viability, CellTiter-Glo luminescence, 48 h; series mostly up to 26 µM
row,Structure (SMILES),outcome
1,CC1(C)CC(=O)c2cnc(NC(=O)c3ccco3)nc2C1,inactive
2,CN(C[C@@H]1[C@@H](c2ccccc2)[C@H](CO)N1C(=O)C1CCC1)C(=O)c1ccccn1,inactive
3,CN(C)CCNc1ncnc2c1sc1nc(N3CCOCC3)c3c(c12)CC(C)(C)SC3,inactive
4,Cc1ccc(-c2noc(CCC(=O)Nc3ccccc3C)n2)cc1,inactive
5,CCCNC(=O)C[C@H]1CC[C@@H]2[C@H](COc3ccc(NS(=O)(=O)c4ccccc4C)cc3C(=O)N2C)O1,inactive
6,COc1cccc(CNC(=O)C[C@@H]2CC[C@@H]3[C@@H](COc4ccc(NC(C)=O)cc4C(=O)N3C)O2)c1,inactive
7,O=C(Nc1ccc(CN2CCOCC2)cc1)c1ccc(-c2ccc(Cl)cc2Cl)o1,inactive
8,CNC(=O)C[C@@H]1CC[C@@H]2[C@@H](COc3ccc(NC(=O)NC(C)C)cc3C(=O)N2C)O1,inactive
9,c1ccc(CCNc2nnnn2-c2ccccc2)cc1,inactive
10,C/C=C/c1ccc([C@@H]2[C@@H](CNC(=O)CC)N(Cc3ccccn3)[C@H]2CO)cc1,inactive
11,CN(C)CCCNC(=O)C[C@@H]1CC[C@@H]2[C@@H](COc3ccc(NC(=O)NC4CCCC4)cc3C(=O)N2C)O1,inactive
12,COC(=O)C[C@@H]1CC[C@H]2[C@@H](COc3ccc(NC(=O)Nc4ccccc4C)cc3C(=O)N2C)O1,inactive
13,CN1C(=O)c2cc(NC(=O)c3cccc(F)c3)ccc2OC[C@@H]2O[C@H](CC(=O)O)CC[C@@H]21,inactive
14,COc1cccc(C(=O)Nc2ccc3c(c2)C(=O)N(C)[C@H]2CC[C@H](CC(=O)NCc4ccc(F)cc4)O[C@@H]2CO3)c1,inactive
15,COCC(=O)Nc1ccc2c(c1)C(=O)N(C)[C@@H]1CC[C@@H](CC(=O)OC)O[C@@H]1CO2,inactive
16,CCN(CC)CCOc1cccc(C(C)C)c1,inactive
17,COCC(=O)N(C)C[C@H]1Oc2cc(C#Cc3cccnc3)ccc2S(=O)(=O)N([C@@H](C)CO)C[C@@H]1C,inactive
18,COC(=O)C[C@@H]1CC[C@@H]2[C@@H](COc3ccc(NC(=O)c4cscn4)cc3C(=O)N2C)O1,inactive
19,CO[C@H]1CN(C)C(=O)c2cc(NC(C)=O)ccc2OC[C@@H](C)N(C(=O)c2ccccn2)C[C@H]1C,inactive
20,COc1ccc(NC(=O)Cn2nnc(C(=O)NCc3ccccc3OC)c2N)cc1Cl,inactive
21,CNC(=O)C[C@@H]1CC[C@H]2[C@H](COc3ccc(NC(=O)c4cccc(OC)c4)cc3C(=O)N2C)O1,inactive
22,C/C=C/c1ccc([C@@H]2[C@@H](CO)N[C@@H]2CN(C(=O)C2CCC2)C(C)C)cc1,inactive
23,CCNC(=O)C[C@@H]1CC[C@H]2[C@@H](COc3ccc(NC(=O)Nc4ccc(F)cc4)cc3C(=O)N2C)O1,inactive
24,CCNC(=O)Nc1ccc2c(c1)C(=O)N(C)[C@H]1CC[C@H](CC(=O)Nc3ccccc3F)O[C@@H]1CO2,inactive
25,CN(c1ccccc1)S(=O)(=O)c1ccc(C(=O)Nc2cccc(S(=O)(=O)N3CCOCC3)c2)cc1,inactive
26,CCCNC(=O)Nc1ccc2c(c1)C(=O)N(C)[C@H]1CC[C@@H](CC(=O)NCC3CCCCC3)O[C@@H]1CO2,inactive
27,COc1ccc2[nH]c(=O)c(COC(=O)c3ccco3)cc2c1,inactive
